Laboratory results published in PubChem BioAssay AID1159580 (chemical genetic matrix, 2015).
Values joined by “and” are separate entries in the source; they are usually repeats but may differ in a detail not shown here. Identical values can stand only once. Out of some 5,500 compounds screened, about 2,000 (36%) were called active. Another 18% or so got no clear call; they are omitted. Cut-off read from the data, not from the text of the source: active = normalized growth mostly below about 0.91 (no sharp cut-off); inconclusive = no clear call, values can overlap the other calls; inactive = mostly above about 0.92. The list shows a part of the results.

Assay: chemical genetic growth profiling, strain panel (AID 1159580);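 note: tested at 20 µM; growth read once vehicle control cultures reached saturation at 30 °C; 1 = growth at the plate median or of vehicle wells; lower values mean less growth of the strain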
Details: S. cerevisiae deletion strains, growth OD

Measured: normalized growth

CCNc1nc(Cl)nc(NC(C)C)n1
inactive: locus YAL013W, strain DEP1, stronger effect = lower value 1.01 | locus YAL021C, strain ccr4, stronger effect = lower value 0.995 | locus YAL026C, strain drs2, stronger effect = lower value 1.01 | locus YAL030W, strain snc1, stronger effect = lower value 0.999 | locus YBL061C, strain skt5, stronger effect = lower value 1.01 | locus YBR009C, strain hhf1, stronger effect = lower value 0.99 | locus YBR021W, strain FUR4, stronger effect = lower value 1.02 | locus YBR023C, strain chs3, stronger effect = lower value 0.998 | locus YBR171W, strain sec66, stronger effect = lower value 0.995 | locus YBR229C, strain ROT2, stronger effect = lower value 1.01 | locus YBR231C, strain swc5, stronger effect = lower value 1.01 | locus YBR279W, strain paf1, stronger effect = lower value 0.998 | locus YCL011C, strain gbp2, stronger effect = lower value 0.993 | locus YCL016C, strain dcc1, stronger effect = lower value 0.995 | locus YCL029C, strain bik1, stronger effect = lower value 1.02 | locus YCL061C, strain MRC1, stronger effect = lower value 0.99 | locus YCL069W, strain vba3, stronger effect = lower value 0.997 | locus YCR088W, strain abp1, stronger effect = lower value 1 | locus YDL005C, strain med2, stronger effect = lower value 0.999 | locus YDL035C, strain GPR1, stronger effect = lower value 1.01 | locus YDL040C, strain nat1, stronger effect = lower value 1 | locus YDL074C, strain BRE1, stronger effect = lower value 1.01 | locus YDL101C, strain DUN1, stronger effect = lower value 1.03 | locus YDL134C, strain PPH21, stronger effect = lower value 1.02 | locus YDL185W, strain tfp1, stronger effect = lower value 1.02 | locus YDL192W, strain arf1, stronger effect = lower value 1.02 | locus YDR001C, strain nth1, stronger effect = lower value 0.992 | locus YDR069C, strain doa4, stronger effect = lower value 1.01 | locus YDR101C, strain arx1, stronger effect = lower value 1.02 | locus YDR137W, strain rgp1, stronger effect = lower value 0.999 | locus YDR150W, strain NUM1, stronger effect = lower value 1.02 | locus YDR159W, strain sac3, stronger effect = lower value 1.01 | locus YDR162C, strain NBP2, stronger effect = lower value 1.04 | locus YDR195W, strain ref2 0.987 | locus YDR297W, strain sur2, stronger effect = lower value 1 | locus YDR318W, strain mcm21, stronger effect = lower value 1.03 | locus YDR334W, strain swr1, stronger effect = lower value 0.999 | locus YDR335W, strain msn5, stronger effect = lower value 1.01 | locus YDR388W, stronger effect = lower value 1.01 | locus YDR392W, strain spt3, stronger effect = lower value 1.01 | locus YDR502C, strain sam2, stronger effect = lower value 1.02 | locus YEL003W, strain gim4, stronger effect = lower value 0.994 | locus YEL037C, strain rad23, stronger effect = lower value 1.01 | locus YEL061C, strain CIN8 (second series), stronger effect = lower value 1.01 | locus YEL061C, strain CIN8, stronger effect = lower value 1.01 | locus YER015W, strain faa2, stronger effect = lower value 1 | locus YER016W, strain bim1, stronger effect = lower value 0.997 | locus YER110C, stronger effect = lower value 1.02 | locus YER111C, strain swi4, stronger effect = lower value 1 | locus YER155C, strain BEM2 (second series), stronger effect = lower value 0.993 | locus YER155C, strain BEM2, stronger effect = lower value 1 | locus YER167W, strain BCK2, stronger effect = lower value 1.02 | locus YFR010W, strain ubp6, stronger effect = lower value 1.01 | locus YGL078C, strain dbp3, stronger effect = lower value 1.02 | locus YGL086W, strain mad1, stronger effect = lower value 1.01 | locus YGL167C, strain pmr1, stronger effect = lower value 0.994 | locus YGL173C, strain kem1, stronger effect = lower value 1.01 | locus YGL227W, strain vid30, stronger effect = lower value 0.999 | locus YGL240W, strain doc1, stronger effect = lower value 0.98 | locus YGL248W, strain PDE1, stronger effect = lower value 1.01 | locus YGL253W, strain hxk2, stronger effect = lower value 1 | locus YGR078C, strain PAC10, stronger effect = lower value 1.02 | locus YGR135W, strain pre9, stronger effect = lower value 1.01 | locus YGR229C, strain SMI1, stronger effect = lower value 1.02 | locus YGR252W, strain gcn5, stronger effect = lower value 1 | locus YHR013C, strain ard1, stronger effect = lower value 1.01 | locus YHR027C, strain rpn1, stronger effect = lower value 1 | locus YHR030C, strain SLT2, stronger effect = lower value 1.03 and 0.992 | locus YHR079C, strain IRE1 (second series), stronger effect = lower value 1.02 | locus YHR079C, strain IRE1, stronger effect = lower value 0.99 | locus YHR094C, strain hxt1, stronger effect = lower value 1.02 | locus YHR129C, strain ARP1, stronger effect = lower value 1.01 | locus YHR142W, strain chs7, stronger effect = lower value 0.972 | locus YHR200W, strain rpn10, stronger effect = lower value 1.02 | locus YIL066C, strain RNR3, stronger effect = lower value 0.944 | locus YIL073C, strain SPO22, stronger effect = lower value 1.04 | locus YIL125W, strain kgd1, stronger effect = lower value 1.02 | locus YIR030C, strain dcg1, stronger effect = lower value 1.03 | locus YJL092W, strain hpr5, stronger effect = lower value 0.998 | locus YJL095W, strain BCK1 (second series), stronger effect = lower value 1 | locus YJL095W, strain BCK1, stronger effect = lower value 1 and 0.985 | locus YJL115W, strain asf1, stronger effect = lower value 1.01 | locus YJL129C, strain trk1, stronger effect = lower value 0.982 | locus YJL134W, strain LCB3, stronger effect = lower value 1.03 | locus YJL154C, strain vps35, stronger effect = lower value 0.996 | locus YJL164C, strain tpk1, stronger effect = lower value 0.998 | locus YJL166W, strain qcr8, stronger effect = lower value 0.993 | locus YJL168C, strain set2, stronger effect = lower value 1.02 | locus YJL187C, strain SWE1 (second series), stronger effect = lower value 1.02 | locus YJR043C, strain POL32, stronger effect = lower value 1.02 | locus YJR066W, strain TOR1, stronger effect = lower value 0.959
